Compound activity: PubChem BioAssay, several laboratories
M1 ag = M1 muscarinic receptor agonists, primary screen, CHO-M1 cells, Fluo-4 calcium, agonist mode; Muscarinic acetylcholine receptor M1; Fluo-4 calcium fluorescence; active compounds read high; B-score at 10 µM; 64,000 compounds, 3% hits; AID 626, 2007;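 active means fluorescence rise, raw or as B-score row- and column-corrected plate score, outside the 99.7% band of its plate's samples, either direction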
M1 antagonist = antagonists of rat M1 muscarinic receptor | CHO-M1 cells, Fluo-4 calcium, ACh EC80 antagonist mode; active compounds read low | B-score at 10 µM | 64,000 compounds, 3.4% hits;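 active means calcium fluorescence response, raw or row-and-column corrected B-score, differing from the plate sample mean either way at a set confidence level, mostly lower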
FXIa inh mix = FXIa protease inhibitors in compound pools, primary screen, biochemical, 10-compound mixtures; 62,000 compounds, 0.19% hits; inhibition, % at 5 µM; purified FXIa, fluorogenic substrate, pooled mixtures; AID 680, 2007; Coagulation factor XI (Homo sapiens), P03951;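 further: each value is inhibition by a whole ten-compound pool holding the compound; 0% = enzyme with no mixture and 100% = wells lacking enzyme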
FXIIa inh mix = human factor XIIa inhibitors, primary screen, biochemical, pooled compound mixtures, fluorogenic substrate | AID 684, 2007 | purified FXIIa | inhibition, % at 5 µM | 62,000 compounds, 0.2% hits;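 further: 0% = enzyme without compound and 100% = no enzyme blank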
Target sequence (P00748 20-372 limits assumed): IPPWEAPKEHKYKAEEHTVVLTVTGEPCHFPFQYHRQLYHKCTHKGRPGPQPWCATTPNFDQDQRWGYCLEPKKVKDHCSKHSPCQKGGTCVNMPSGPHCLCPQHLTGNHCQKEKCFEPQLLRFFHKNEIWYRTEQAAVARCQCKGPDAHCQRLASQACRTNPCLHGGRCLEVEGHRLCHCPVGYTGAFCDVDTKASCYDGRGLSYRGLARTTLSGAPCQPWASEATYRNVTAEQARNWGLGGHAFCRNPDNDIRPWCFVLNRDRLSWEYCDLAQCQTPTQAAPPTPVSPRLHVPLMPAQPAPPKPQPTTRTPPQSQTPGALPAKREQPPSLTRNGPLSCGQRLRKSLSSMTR
Target sequence (P00748 373-615 limits assumed): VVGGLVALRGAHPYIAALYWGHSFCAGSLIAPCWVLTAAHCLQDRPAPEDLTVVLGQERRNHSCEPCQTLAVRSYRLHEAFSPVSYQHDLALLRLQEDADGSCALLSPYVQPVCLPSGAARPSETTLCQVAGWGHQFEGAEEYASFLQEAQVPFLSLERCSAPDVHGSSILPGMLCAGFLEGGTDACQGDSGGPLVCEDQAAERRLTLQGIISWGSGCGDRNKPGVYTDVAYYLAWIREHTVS
hDAT+cocaine = changed hDAT dopamine uptake under cocaine IC80, either direction, primary screen, cocaine antagonist project, cell-based, LLC-PK1 hDAT, [14C]-dopamine uptake, MLSMR; Sodium-dependent dopamine transporter (Homo sapiens), Q01959; LLC-PK1 hDAT cells, [14C]-dopamine uptake with cocaine IC80; actives deviate in either direction; B-score at 10 µM; 110,000 compounds, 1.3% hits; AID 449768, 2010;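 active means Z score or B-score, a plate-position-corrected score, falls beyond the plate's 99.7% confidence bounds, in either direction; inactive means both scores lie inside the 99.7% bounds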;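 further: scored against the spread of the other compound wells on the same plate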
D1 allo mod = D1 CRE-luciferase signal change, two-sided – cell-based, HEK293 D1, dopamine EC30, D1 allosteric modulator project, primary screen. D(1A) dopamine receptor (Homo sapiens), P21728. dopamine EC30 potentiation; actives deviate in either direction. B-score at 10 µM. 58,000 compounds, 5.9% hits;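 active means luminescence count or its row- and column-corrected plate score outside the 99.7% band of the plate's sample wells, on either side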
M1 ag confirm = rat M1 muscarinic receptor agonists, confirmation, CHO-M1 cells, Fluo-4 calcium, duplicate retest. shares compounds with M1 ag. Fluo-4 calcium fluorescence, agonist mode; actives lie on both sides. fluorescence change (max-min) at 10 µM. 1,700 compounds, 19% hits. AID 1488, 2009;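 active means fluorescence change differs from the solvent-only DMSO control mean at a set confidence level in both duplicate runs; inconclusive means differs from solvent-only control mean in just one of two runs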;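 further: an EC20 dose of acetylcholine follows compound addition during the same imaging run; raw fluorescence intensity difference in instrument units with no normalization to controls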
M4 ag counter = agonist activity at rat M4 receptor, confirmation, counter-screen for M1 allosteric modulator project, cell-based, agonist mode. shares compounds with M1 ag. CHO M4/Gqi5 cells, Fluo-4 calcium fluorescence; actives lie on both sides. fluorescence change (max-min) at 10 µM. 1,700 compounds, 9% hits. AID 1741, 2009;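 active means fluorescence change differing from the plate's solvent-only control wells at 99.7% confidence in both duplicates, whether higher or lower; inconclusive means differs from solvent controls in only one of two duplicates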
Active calls of the source: *; u = inconclusive; x = not tested or not shown. The list is not random: actives were taken first. Their share in the collection is about 7.4%. Unless noted, no stated cut-off is given here; in the data, active means inhibition above about 20% (passing the limit was not always enough); inactive means the rest.

SMILES	M1 ag	M1 antagonist	FXIa inh mix	FXIIa inh mix	hDAT+cocaine	D1 allo mod	M1 ag confirm	M4 ag counter
Cc1cccc(-n2ncc3c(NC(C)C)ncnc32)c1	-0.015	-1.3	7	-8	1.1	-3.6*	x	x
O=C(O)CCc1ccc(-c2ccc(Cl)cc2)n1CCC(=O)O	x	x	x	x	0.37	x	x	x
Clc1ccc2[nH]c3c(NCC4CCCO4)ncnc3c2c1 (stereo not given)	7.7*	-2.3	-10	3	0.22	-2.9	1	-29
O=C(c1cc(S(=O)(=O)N2CCOCC2)c(Cl)cc1Cl)N1CCCCC1	-0.1	0.8	8	-3	0.024	-0.34	x	x
CCOc1ccc(S(=O)(=O)N(C)CCO)cc1-c1nc2c(C(C)(C)C)nn(C)c2c(=O)[nH]1	5.6*	-1.8	x	x	1.6	x	-13	-33
CC(=O)c1c(C)[nH]c(C(=O)OCC(=O)N2CCN(S(=O)(=O)c3ccc(C)cc3C)CC2)c1C	x	x	x	x	0.66	x	x	x
COc1ccccc1Nc1nc(N)nc(CN2CCN(c3ccccc3F)CC2)n1	0.4	0.35	-3	0	2.8*	-0.16	x	x
Cn1nc(CC(=O)Nc2ccc3c(c2)OCCO3)c2ccccc2c1=O	4.5*	-1.6	11	4	0.17	-2.5	-0.85	-2.7
NC(=O)c1ccccc1N/C=C/C(=O)c1ccc(F)cc1	x	x	x	x	1.5	x	x	x
CCC(=O)N1CCN(c2ccc(NC(=O)c3cc4ccccc4o3)cc2Cl)CC1	4.5*	-1.9*	5	3	0.44	-3.9*	-19	-35
COCCNC(=O)NC(=O)COC(=O)Cc1ccc2c(c1)OCCO2	-0.0081	0.78	10	-16	-1.3	x	x	x
CC(C)(C)OC(=O)N[C@@H](Cc1ccccc1)c1nnc(S(=O)(=O)Cc2ccccc2)o1	21*	-0.6	8	-3	-0.0094	-0.5	-15	-41
CC1CC(=O)c2cnc(Nc3cccc(C(F)(F)F)c3)nc2C1 (stereo not given)	3*	0.45	8	-20	-0.43	0.39	-4.8	0.27
CCN=C1SC(CC(=O)Nc2ccc(C(F)(F)F)cc2)C(=O)N1CC (stereo not given)	12*	-2.9*	0	9	-1	x	u	-48
CCC(Sc1ccc2nnc(-c3ccc(F)cc3)n2n1)C(=O)O (stereo not given)	-0.22	0.48	-1	-1	0.033	-0.18	x	x
CC(OC(=O)c1ccco1)C(=O)NC1CCCCC1 (stereo not given)	-0.15	-1.2	-3	-10	0.073	-0.78	x	x
COc1ccc(-c2nc3c(c(=O)[nH]c(=O)n3Cc3ccccc3)n2Cc2ccccc2)cc1	x	x	x	x	-0.029	x	x	x
Cc1ccc(CSc2nnc(-c3cccs3)n2C)cc1	-0.4	-0.23	-4	-15	-0.17	0.16	x	x
CCOC(=O)c1ccc(Nc2cc(C)nc(C)c2C(=O)OCC)cc1	x	x	x	x	1	x	x	x
COc1ccccc1N1CCN(C(=O)c2ccc(CS(=O)(=O)c3ccccc3OC)o2)CC1	4.5*	-0.71	8	4	-0.33	-0.39	-13	u
CC(C)c1ccc(OCC(O)CN2CCN(c3ccccc3)CC2)cc1 (stereo not given)	0.27	-1.7	-6	12	0.065	-4.5*	x	x
COc1cccc(NC(=O)C2CCCN(S(=O)(=O)c3cccc4cccnc34)C2)c1 (stereo not given)	3.1*	0.15	18	2	1	4.4	u	-25
Cc1ccc(S(=O)(=O)N2CCN(S(C)(=O)=O)C2c2ccccc2)cc1 (stereo not given)	2.7*	0.084	6	8	-1.3	-0.88	-41*	u
CC(C)Oc1cccc(-c2cc(C(=O)N3CCN(S(C)(=O)=O)CC3)c3ccccc3n2)c1	3.6*	0.09	5	0	1.2	0.69	u	-50
Cc1ccccc1N1C(=O)c2cccc3c(N(C)CCO)ccc(c23)C1=O	91*	-0.15	9	3	-0.086	2.1	868*	912*
SMILES	M1 ag	M1 antagonist	FXIa inh mix	FXIIa inh mix	hDAT+cocaine	D1 allo mod	M1 ag confirm	M4 ag counter
O=c1[nH]c2cc3c(cc2cc1CN(Cc1nnnn1CC1CCCO1)C1CCCCC1)OCO3 (stereo not given)	3.6*	-0.089	5	-2	x	x	93*	u
Cc1cccc(NCc2cc(Cl)cc(Cl)c2O)n1	x	x	x	x	0.54	x	x	x
COc1ccc(CN2C(=O)[C@@H]3C(c4ccc(F)cc4)=NO[C@@H]3C2=O)cc1	-0.094	-0.23	2	-21	-0.21	-1.2	x	x
CCCCNC(=O)C1CC(=O)N(C2CCCC2)C1 (stereo not given)	x	x	x	x	-0.22	x	x	x
Cc1ccc(-c2cn3nc(C)c(C)nc3n2)cc1	11*	0.4	1	4	-0.035	-8.5*	103*	83
COc1ccc(C2C3=C(CC(C)(C)CC3=O)Nc3c2c(=O)[nH]c(=O)n3Cc2ccccc2)cc1OC (stereo not given)	9.9*	-1.1	1	4	-0.32	0.43	28	8.1
O=C(c1c(F)c(F)c(F)c(F)c1F)N1CCN(c2cccc(C(F)(F)F)c2)CC1	0.0063	-1.4	10	0	-0.25	1.8	x	x
O=C(c1ccc([N+](=O)[O-])cc1)N1CCOC12CCN(c1ncc(C(F)(F)F)cc1Cl)CC2	x	x	x	x	-0.42	x	x	x
COc1ccc(Cn2nnnc2C(C(C)C)N(Cc2ccco2)Cc2cccs2)cc1 (stereo not given)	3.2*	-0.13	7	-5	-0.27	0.83	-6.4	u
CC1CCCCN1S(=O)(=O)c1ccc(C(=O)Nc2nnc(-c3ccccc3Cl)o2)cc1 (stereo not given)	-2.5*	0.015	-3	-18	1.4	2.5	u	-45
COc1ccc(-c2csc(N(CCCN3CCOCC3)C(=O)c3ccco3)n2)cc1	8.8*	-1.1	-2	5	-0.16	x	-1.5	-39
Cn1c(C(=O)NCc2ccccc2)cc2oc3ccccc3c21	x	x	x	x	-0.14	x	x	x
O=C(CCN1CCC(c2ccccc2)C1)c1ccc2c(c1)OCCO2 (stereo not given)	x	x	x	x	0.42	x	x	x
N#CC(C(=O)OC1CCCCC1)c1nc2ccccc2nc1N1CCCCC1 (stereo not given)	-0.56	-0.035	2	3	-1.9	0.45	x	x
